Results from PubChem BioAssay AID1159580 (chemical genetic matrix, 2015).
“And” between values parts separate entries of the source, which are not always exact repeats. Equal entries are not always repeated. The campaign covered roughly 5,500 compounds. About 2,000 (36%) were called active. Another 18% or so got no clear call; they are omitted. Rule as the data show it: active = normalized growth mostly below about 0.91 (no sharp cut-off); inconclusive = no clear call, values can overlap the other calls; inactive = mostly above about 0.92. This is one part of the list.

Assay: chemical genetic growth profiling, strain panel (AID 1159580);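 also: tested at 20 µM; growth read once vehicle control cultures reached saturation at 30 °C; 1 = growth at the plate median or of vehicle wells; lower values mean less growth of the strain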
Conditions: S. cerevisiae deletion strains, growth OD

Measured: normalized growth

C[C@]12C=CC(=O)C=C1CCC1C3C[C@@H](O)[C@](O)(C(=O)CO)[C@@]3(C)C[C@H](O)[C@@]12F (some centres undefined)
inactive: locus YAL021C, strain ccr4, active compounds read low 0.932 | locus YAL026C, strain drs2, active compounds read low 0.992 | locus YAL030W, strain snc1, active compounds read low 0.996 | locus YBL061C, strain skt5, active compounds read low 0.984 | locus YBR009C, strain hhf1, active compounds read low 0.999 | locus YBR021W, strain FUR4, active compounds read low 1.02 | locus YBR023C, strain chs3, active compounds read low 0.961 | locus YBR171W, strain sec66, active compounds read low 0.976 | locus YBR229C, strain ROT2, active compounds read low 1.01 | locus YBR231C, strain swc5, active compounds read low 1.01 | locus YBR279W, strain paf1, active compounds read low 0.973 | locus YCL011C, strain gbp2, active compounds read low 0.974 | locus YCL016C, strain dcc1, active compounds read low 0.958 | locus YCL029C, strain bik1, active compounds read low 0.98 | locus YCL061C, strain MRC1, active compounds read low 0.996 | locus YCL069W, strain vba3, active compounds read low 0.983 | locus YCR088W, strain abp1, active compounds read low 0.985 | locus YDL005C, strain med2, active compounds read low 0.997 | locus YDL035C, strain GPR1, active compounds read low 1.02 | locus YDL040C, strain nat1, active compounds read low 0.992 | locus YDL074C, strain BRE1, active compounds read low 1.04 | locus YDL101C, strain DUN1, active compounds read low 1.02 | locus YDL134C, strain PPH21, active compounds read low 1 | locus YDL185W, strain tfp1, active compounds read low 0.973 | locus YDL192W, strain arf1, active compounds read low 0.984 | locus YDR001C, strain nth1, active compounds read low 0.983 | locus YDR069C, strain doa4, active compounds read low 0.954 | locus YDR101C, strain arx1, active compounds read low 0.971 | locus YDR137W, strain rgp1, active compounds read low 0.965 | locus YDR150W, strain NUM1, active compounds read low 1.02 | locus YDR159W, strain sac3, active compounds read low 0.975 | locus YDR162C, strain NBP2, active compounds read low 1 | locus YDR195W, strain ref2 0.991 | locus YDR297W, strain sur2, active compounds read low 0.994 | locus YDR318W, strain mcm21, active compounds read low 0.985 | locus YDR334W, strain swr1, active compounds read low 0.976 | locus YDR335W, strain msn5, active compounds read low 0.984 | locus YDR388W, active compounds read low 0.982 | locus YDR392W, strain spt3, active compounds read low 0.896 | locus YDR502C, strain sam2, active compounds read low 0.981 | locus YEL003W, strain gim4, active compounds read low 1 | locus YEL037C, strain rad23, active compounds read low 0.987 | locus YEL061C, strain CIN8 (second series), active compounds read low 0.991 | locus YEL061C, strain CIN8, active compounds read low 1.01 | locus YER015W, strain faa2, active compounds read low 0.999 | locus YER016W, strain bim1, active compounds read low 0.942 | locus YER110C, active compounds read low 0.979 | locus YER111C, strain swi4, active compounds read low 0.975 | locus YER155C, strain BEM2 (second series), active compounds read low 0.989 | locus YER155C, strain BEM2, active compounds read low 1.01 | locus YER167W, strain BCK2, active compounds read low 1 | locus YFR010W, strain ubp6, active compounds read low 1 | locus YGL078C, strain dbp3, active compounds read low 0.981 | locus YGL086W, strain mad1, active compounds read low 0.996 | locus YGL167C, strain pmr1, active compounds read low 0.992 | locus YGL173C, strain kem1, active compounds read low 0.98 | locus YGL227W, strain vid30, active compounds read low 0.962 | locus YGL240W, strain doc1, active compounds read low 0.991 | locus YGL248W, strain PDE1, active compounds read low 1.02 | locus YGL253W, strain hxk2, active compounds read low 0.98 | locus YGR135W, strain pre9, active compounds read low 0.99 | locus YGR229C, strain SMI1, active compounds read low 1.01 | locus YGR252W, strain gcn5, active compounds read low 1.01 | locus YHR013C, strain ard1, active compounds read low 0.952 | locus YHR027C, strain rpn1, active compounds read low 0.998 | locus YHR030C, strain SLT2, active compounds read low 1.01 and 0.984 | locus YHR079C, strain IRE1 (second series), active compounds read low 0.973 | locus YHR079C, strain IRE1, active compounds read low 0.991 | locus YHR094C, strain hxt1, active compounds read low 0.984 | locus YHR129C, strain ARP1, active compounds read low 1.02 | locus YHR142W, strain chs7, active compounds read low 0.956 | locus YHR200W, strain rpn10, active compounds read low 0.988 | locus YIL066C, strain RNR3, active compounds read low 1.01 | locus YIL073C, strain SPO22, active compounds read low 0.984 | locus YIL125W, strain kgd1, active compounds read low 0.989 | locus YIR030C, strain dcg1, active compounds read low 0.98 | locus YJL092W, strain hpr5, active compounds read low 0.99 | locus YJL095W, strain BCK1 (second series), active compounds read low 0.995 | locus YJL095W, strain BCK1, active compounds read low 1.03 and 0.985 | locus YJL115W, strain asf1, active compounds read low 0.971 | locus YJL129C, strain trk1, active compounds read low 0.948 | locus YJL134W, strain LCB3, active compounds read low 1.01 | locus YJL154C, strain vps35, active compounds read low 0.967 | locus YJL164C, strain tpk1, active compounds read low 1.01 | locus YJL166W, strain qcr8, active compounds read low 1.01 | locus YJL168C, strain set2, active compounds read low 0.989 | locus YJL187C, strain SWE1 (second series), active compounds read low 1.01 | locus YJL187C, strain SWE1, active compounds read low 0.982 | locus YJR043C, strain POL32, active compounds read low 1.02
